# Reference: article PMC7862700, “An all-to-all approach to the identification of sequence-specific readers for epigenetic DNA modifications on cytosine”
# What was measured:
# Experiment in all cases: DAPPL (digital affinity profiling via proximity ligation, sequencing); 10 mM Tris-HCl pH 7.5, 50 mM NaCl, 1 mM DTT, 4% glycerol, room temperature, 30 min; GST-TFs on glutathione beads, 16-mer random dsDNA library, 0.1% formaldehyde crosslink after washing; high values mean tight binding
# FEV = target: T1, FEV (Homo sapiens, UniProt Q99581 1-238); settings: protein: recombinant; tags: N-terminal GST; dsDNA, one strand shown
# T1 sequence: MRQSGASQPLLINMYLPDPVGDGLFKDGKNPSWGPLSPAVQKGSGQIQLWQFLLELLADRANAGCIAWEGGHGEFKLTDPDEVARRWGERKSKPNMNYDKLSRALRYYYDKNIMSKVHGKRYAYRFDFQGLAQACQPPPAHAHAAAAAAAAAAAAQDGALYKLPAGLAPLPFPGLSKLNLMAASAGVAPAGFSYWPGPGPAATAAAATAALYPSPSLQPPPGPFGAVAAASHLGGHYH
# Method in brief: (§1)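 Yeast served to express human transcription factors as GST fusions, which were then captured on glutathione beads and labelled with DNA barcodes. Pooled with a tag-only sample, they were incubated with 200 nmole of a 16-mer random double-stranded DNA library for 30 min at room temperature in Tris/NaCl/DTT/glycerol buffer, washed, crosslinked with 0.1% formaldehyde, ligated by proximity, amplified by PCR and sequenced. Dividing each hexamer's read frequency for a factor by its frequency for the tag-only sample gives the binding signal.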
# ETV5 = ETV5 (Homo sapiens, UniProt P41161 1-510); settings: protein: recombinant; tags: N-terminal GST; dsDNA, one strand shown
# ETV5, sequence (P41161 whole entry): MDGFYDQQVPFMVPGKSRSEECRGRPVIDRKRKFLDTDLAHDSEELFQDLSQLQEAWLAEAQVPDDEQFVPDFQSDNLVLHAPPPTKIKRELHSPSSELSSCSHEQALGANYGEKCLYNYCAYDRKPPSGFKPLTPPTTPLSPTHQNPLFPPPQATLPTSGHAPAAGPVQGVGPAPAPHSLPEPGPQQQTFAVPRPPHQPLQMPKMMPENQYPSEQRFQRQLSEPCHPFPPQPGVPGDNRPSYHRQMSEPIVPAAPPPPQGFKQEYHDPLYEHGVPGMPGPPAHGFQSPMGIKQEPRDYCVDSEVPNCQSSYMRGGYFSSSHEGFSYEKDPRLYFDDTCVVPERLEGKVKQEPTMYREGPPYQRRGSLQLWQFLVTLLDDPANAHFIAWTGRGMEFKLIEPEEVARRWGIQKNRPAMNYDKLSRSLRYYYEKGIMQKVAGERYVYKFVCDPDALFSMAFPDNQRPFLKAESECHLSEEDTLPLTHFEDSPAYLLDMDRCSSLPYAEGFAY
# Method in brief: as §1
# HSF1 = HSF1 (Homo sapiens, UniProt Q00613 1-529); settings: protein: recombinant; tags: N-terminal GST; chain copies: 3; dsDNA, one strand shown
# HSF1, sequence (Q00613 whole entry): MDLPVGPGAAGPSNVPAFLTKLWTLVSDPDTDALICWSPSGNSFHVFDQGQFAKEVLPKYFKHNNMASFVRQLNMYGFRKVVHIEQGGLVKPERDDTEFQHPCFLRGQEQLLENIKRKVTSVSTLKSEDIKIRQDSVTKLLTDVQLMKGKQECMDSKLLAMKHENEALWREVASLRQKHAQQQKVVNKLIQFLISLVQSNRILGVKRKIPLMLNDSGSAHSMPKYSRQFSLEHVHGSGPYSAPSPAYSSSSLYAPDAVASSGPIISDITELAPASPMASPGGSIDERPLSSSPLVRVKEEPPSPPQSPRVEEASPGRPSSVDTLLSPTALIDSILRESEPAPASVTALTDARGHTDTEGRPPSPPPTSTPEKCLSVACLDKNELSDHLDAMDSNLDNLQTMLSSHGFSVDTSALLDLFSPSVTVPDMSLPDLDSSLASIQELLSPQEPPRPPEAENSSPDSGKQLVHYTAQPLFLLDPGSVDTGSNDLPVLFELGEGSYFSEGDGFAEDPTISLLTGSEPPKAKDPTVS
# Method in brief: as §1
# SPIC = target: T2, SPIC (Homo sapiens, UniProt Q8N5J4 1-248); settings: protein: recombinant; tags: N-terminal GST; dsDNA, one strand shown
# T2 sequence: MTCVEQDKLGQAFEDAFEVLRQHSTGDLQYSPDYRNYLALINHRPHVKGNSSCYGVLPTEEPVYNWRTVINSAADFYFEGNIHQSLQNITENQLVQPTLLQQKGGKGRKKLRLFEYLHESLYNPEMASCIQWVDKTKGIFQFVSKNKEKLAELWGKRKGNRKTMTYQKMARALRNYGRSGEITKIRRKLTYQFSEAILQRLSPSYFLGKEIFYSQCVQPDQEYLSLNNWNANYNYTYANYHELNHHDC
# Method in brief: as §1
# ELF4 = ELF4 (Homo sapiens, UniProt Q99607 1-663); settings: protein: recombinant; tags: N-terminal GST; dsDNA, one strand shown
# ELF4, sequence (Q99607 whole entry): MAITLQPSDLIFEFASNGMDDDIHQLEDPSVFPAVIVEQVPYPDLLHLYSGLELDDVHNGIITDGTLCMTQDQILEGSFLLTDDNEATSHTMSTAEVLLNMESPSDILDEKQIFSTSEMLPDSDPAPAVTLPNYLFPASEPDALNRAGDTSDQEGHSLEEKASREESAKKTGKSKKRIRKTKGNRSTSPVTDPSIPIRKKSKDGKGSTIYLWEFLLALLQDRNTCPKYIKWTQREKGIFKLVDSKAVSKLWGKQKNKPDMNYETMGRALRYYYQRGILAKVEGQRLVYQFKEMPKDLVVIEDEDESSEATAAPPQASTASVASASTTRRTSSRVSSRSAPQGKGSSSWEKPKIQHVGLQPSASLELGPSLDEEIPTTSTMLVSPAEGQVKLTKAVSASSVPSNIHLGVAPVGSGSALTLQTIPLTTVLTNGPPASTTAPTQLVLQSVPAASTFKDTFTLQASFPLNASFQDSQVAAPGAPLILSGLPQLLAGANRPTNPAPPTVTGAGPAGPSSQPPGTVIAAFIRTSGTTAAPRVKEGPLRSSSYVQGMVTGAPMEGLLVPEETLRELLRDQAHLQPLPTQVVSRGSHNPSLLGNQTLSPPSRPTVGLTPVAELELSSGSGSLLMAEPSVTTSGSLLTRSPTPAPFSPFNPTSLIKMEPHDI
# Method in brief: as §1
# ELK4 = target: T3, ELK4 (Homo sapiens, UniProt P28324-2 1-405); settings: protein: recombinant; tags: N-terminal GST; dsDNA, one strand shown
# T3 sequence: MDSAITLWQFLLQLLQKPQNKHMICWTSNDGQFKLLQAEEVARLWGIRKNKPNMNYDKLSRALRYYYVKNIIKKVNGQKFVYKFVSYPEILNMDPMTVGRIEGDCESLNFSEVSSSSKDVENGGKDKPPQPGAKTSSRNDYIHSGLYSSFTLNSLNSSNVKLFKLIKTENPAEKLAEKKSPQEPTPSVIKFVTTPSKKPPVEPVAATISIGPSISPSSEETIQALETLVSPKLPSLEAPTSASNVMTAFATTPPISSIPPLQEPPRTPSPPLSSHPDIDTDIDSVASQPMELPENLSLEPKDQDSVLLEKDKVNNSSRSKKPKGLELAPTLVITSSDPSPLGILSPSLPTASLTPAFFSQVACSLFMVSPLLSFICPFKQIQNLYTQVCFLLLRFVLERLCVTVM
# Method in brief: as §1
# ETV2 = target: T4, ETV2 (Homo sapiens, UniProt O00321 1-342); settings: protein: recombinant; tags: N-terminal GST; dsDNA, one strand shown
# T4 sequence: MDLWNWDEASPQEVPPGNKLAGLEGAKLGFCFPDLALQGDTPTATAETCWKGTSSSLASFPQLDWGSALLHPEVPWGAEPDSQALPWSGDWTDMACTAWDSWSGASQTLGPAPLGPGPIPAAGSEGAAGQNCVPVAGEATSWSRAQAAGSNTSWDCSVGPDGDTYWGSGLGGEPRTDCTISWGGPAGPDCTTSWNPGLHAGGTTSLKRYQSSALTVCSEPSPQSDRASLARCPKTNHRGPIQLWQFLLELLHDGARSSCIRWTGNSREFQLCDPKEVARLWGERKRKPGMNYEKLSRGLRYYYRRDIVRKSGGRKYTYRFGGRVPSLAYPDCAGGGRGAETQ
# Method in brief: as §1
# ELF3 = target: T5, ELF3 (Homo sapiens, UniProt P78545 1-371); settings: protein: recombinant; tags: N-terminal GST; dsDNA, one strand shown
# T5 sequence: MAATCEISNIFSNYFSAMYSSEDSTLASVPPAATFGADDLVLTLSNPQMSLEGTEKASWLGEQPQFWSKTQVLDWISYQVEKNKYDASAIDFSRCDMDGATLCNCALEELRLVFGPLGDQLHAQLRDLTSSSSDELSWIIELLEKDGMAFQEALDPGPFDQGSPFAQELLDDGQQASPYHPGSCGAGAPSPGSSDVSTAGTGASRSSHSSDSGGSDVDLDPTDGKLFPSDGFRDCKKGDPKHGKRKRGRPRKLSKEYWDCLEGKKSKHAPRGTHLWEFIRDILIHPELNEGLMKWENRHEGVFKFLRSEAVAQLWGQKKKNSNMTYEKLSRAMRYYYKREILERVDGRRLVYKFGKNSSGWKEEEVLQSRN
# Method in brief: as §1
# CRX = CRX (Homo sapiens, UniProt O43186 1-299); settings: protein: recombinant; tags: N-terminal GST; dsDNA, one strand shown
# CRX, sequence (O43186 whole entry): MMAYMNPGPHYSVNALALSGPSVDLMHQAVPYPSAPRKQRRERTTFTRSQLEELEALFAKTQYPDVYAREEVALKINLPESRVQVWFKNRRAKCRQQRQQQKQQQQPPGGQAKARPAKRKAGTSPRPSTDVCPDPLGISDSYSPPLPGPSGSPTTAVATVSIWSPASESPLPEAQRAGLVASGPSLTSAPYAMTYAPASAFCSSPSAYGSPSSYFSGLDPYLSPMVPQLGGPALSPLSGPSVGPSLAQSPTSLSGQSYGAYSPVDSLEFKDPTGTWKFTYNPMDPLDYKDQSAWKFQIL
# Method in brief: as §1
# ETV1 = ETV1 (Homo sapiens, UniProt P50549 1-477); settings: protein: recombinant; tags: N-terminal GST; dsDNA, one strand shown
# ETV1, sequence (P50549 whole entry): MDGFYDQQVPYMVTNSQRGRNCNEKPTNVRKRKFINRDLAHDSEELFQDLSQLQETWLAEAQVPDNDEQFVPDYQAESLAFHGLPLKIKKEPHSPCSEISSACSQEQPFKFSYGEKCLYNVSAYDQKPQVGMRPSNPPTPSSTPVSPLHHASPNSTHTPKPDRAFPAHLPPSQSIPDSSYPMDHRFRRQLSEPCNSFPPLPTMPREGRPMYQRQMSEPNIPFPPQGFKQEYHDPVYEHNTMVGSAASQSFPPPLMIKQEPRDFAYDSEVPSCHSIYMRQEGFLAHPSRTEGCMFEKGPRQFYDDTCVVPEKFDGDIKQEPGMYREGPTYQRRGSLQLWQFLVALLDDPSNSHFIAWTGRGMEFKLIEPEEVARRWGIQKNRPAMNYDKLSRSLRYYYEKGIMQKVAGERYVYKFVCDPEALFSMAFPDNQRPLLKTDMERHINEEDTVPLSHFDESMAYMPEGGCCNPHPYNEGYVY
# Method in brief: as §1
# ERF = target: T6, ERF (Homo sapiens, UniProt P50548 1-548); settings: protein: recombinant; tags: N-terminal GST; dsDNA, one strand shown
# T6 sequence: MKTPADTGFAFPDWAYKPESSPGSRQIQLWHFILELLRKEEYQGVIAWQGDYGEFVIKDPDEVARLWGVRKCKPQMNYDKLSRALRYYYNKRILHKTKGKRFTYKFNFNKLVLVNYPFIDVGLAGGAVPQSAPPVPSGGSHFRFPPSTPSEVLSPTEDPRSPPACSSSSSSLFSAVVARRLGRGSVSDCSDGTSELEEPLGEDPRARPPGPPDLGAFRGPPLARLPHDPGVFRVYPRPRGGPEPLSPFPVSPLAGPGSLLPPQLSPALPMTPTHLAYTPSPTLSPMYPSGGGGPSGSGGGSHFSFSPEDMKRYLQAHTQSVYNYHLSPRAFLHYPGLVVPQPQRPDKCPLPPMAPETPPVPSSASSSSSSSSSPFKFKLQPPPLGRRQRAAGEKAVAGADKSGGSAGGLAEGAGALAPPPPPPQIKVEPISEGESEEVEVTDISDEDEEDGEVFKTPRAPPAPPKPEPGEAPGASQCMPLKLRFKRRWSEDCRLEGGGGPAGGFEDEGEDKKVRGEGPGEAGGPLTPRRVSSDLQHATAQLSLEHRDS
# Method in brief: as §1
# ETV3L = target: T7, ETV3L (Homo sapiens, UniProt Q6ZN32 1-361); settings: protein: recombinant; tags: N-terminal GST; dsDNA, one strand shown
# T7 sequence: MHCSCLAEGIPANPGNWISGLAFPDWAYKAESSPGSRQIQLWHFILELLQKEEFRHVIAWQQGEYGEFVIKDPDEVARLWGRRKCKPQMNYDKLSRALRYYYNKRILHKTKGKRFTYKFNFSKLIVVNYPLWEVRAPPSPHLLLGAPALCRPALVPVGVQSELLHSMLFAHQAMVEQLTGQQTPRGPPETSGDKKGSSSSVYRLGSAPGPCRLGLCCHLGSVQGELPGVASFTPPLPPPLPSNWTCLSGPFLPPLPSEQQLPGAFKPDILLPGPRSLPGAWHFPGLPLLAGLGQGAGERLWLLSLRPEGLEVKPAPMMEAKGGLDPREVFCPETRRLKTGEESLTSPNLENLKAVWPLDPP
# Method in brief: as §1
# ETS2 = target: T8, ETS2 (Homo sapiens, UniProt P15036 1-469); settings: protein: recombinant; tags: N-terminal GST; dsDNA, one strand shown
# T8 sequence: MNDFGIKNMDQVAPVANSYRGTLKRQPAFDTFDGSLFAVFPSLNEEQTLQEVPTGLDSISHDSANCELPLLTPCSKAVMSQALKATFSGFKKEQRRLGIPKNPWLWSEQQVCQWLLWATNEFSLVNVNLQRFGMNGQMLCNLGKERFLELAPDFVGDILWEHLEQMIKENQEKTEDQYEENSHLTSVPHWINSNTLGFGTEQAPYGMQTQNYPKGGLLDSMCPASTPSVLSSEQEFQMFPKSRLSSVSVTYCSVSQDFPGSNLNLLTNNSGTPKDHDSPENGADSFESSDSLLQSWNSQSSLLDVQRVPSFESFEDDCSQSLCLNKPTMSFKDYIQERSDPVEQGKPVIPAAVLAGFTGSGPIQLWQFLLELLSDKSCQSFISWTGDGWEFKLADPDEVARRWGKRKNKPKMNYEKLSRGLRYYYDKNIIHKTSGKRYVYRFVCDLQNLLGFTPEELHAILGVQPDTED
# Method in brief: as §1
# SPDEF = target: T9, SPDEF (Homo sapiens, UniProt O95238 1-335); settings: protein: recombinant; tags: N-terminal GST; dsDNA, one strand shown
# T9 sequence: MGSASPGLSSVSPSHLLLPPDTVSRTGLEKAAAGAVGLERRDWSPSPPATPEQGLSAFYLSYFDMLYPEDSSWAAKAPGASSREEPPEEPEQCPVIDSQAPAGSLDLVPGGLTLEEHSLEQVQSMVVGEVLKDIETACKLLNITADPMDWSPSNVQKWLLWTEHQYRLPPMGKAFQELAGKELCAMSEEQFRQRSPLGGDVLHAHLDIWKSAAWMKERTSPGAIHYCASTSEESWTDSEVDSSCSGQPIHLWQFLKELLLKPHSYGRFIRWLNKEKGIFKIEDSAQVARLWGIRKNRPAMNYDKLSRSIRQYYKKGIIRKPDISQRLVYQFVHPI
# Method in brief: as §1
# ETV7 = target: T10, ETV7 (Homo sapiens, UniProt Q9Y603 1-341); settings: protein: recombinant; tags: N-terminal GST; dsDNA, one strand shown
# T10 sequence: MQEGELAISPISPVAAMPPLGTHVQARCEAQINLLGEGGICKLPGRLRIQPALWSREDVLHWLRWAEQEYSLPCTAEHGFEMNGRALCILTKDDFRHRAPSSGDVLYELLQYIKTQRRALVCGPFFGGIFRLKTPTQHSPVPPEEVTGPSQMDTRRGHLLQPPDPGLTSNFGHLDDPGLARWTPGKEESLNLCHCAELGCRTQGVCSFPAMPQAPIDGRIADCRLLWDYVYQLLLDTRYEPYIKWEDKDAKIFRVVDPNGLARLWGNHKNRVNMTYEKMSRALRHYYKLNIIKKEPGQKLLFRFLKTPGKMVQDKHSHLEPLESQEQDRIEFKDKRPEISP
# Method in brief: as §1
# ELF5 = target: T11, ELF5 (Homo sapiens, UniProt Q9UKW6-2 1-255); settings: protein: recombinant; tags: N-terminal GST; dsDNA, one strand shown
# T11 sequence: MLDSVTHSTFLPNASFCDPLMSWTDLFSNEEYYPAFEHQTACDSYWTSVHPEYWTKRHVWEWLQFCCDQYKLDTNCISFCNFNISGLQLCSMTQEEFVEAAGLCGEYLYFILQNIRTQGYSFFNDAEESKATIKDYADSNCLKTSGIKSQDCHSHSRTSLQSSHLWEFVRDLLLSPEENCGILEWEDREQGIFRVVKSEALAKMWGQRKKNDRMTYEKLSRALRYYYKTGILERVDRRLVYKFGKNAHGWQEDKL
# Method in brief: as §1
# ETV3 = target: T12, ETV3 (Homo sapiens, UniProt P41162-2 1-143); settings: protein: recombinant; tags: N-terminal GST; dsDNA, one strand shown
# T12 sequence: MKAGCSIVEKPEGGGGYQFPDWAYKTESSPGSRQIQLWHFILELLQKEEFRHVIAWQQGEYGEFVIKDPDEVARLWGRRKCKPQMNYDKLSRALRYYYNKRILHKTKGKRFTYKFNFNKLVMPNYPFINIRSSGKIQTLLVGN
# Method in brief: as §1
# ETV6 = ETV6 (Homo sapiens, UniProt P41212 1-452); settings: protein: recombinant; tags: N-terminal GST; dsDNA, one strand shown
# ETV6, sequence (P41212 whole entry): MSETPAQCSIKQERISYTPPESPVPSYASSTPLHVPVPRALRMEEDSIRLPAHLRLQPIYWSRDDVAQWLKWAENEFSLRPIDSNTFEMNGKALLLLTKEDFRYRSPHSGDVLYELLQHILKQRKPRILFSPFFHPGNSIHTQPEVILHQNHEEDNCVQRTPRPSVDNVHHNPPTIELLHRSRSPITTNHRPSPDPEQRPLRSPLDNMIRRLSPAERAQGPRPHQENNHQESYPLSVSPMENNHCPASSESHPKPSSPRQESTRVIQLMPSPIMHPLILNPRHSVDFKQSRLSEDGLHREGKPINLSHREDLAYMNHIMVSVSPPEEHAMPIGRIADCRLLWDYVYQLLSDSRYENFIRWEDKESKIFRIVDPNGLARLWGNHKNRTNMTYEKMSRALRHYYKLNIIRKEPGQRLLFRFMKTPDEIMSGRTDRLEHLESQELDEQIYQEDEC
# Method in brief: as §1
sequence,measurement,setting,value
GCTCTA,binding signal,FEV,"1.15 fold enrichment (6-mer frequency, TF over GST control)"
same,binding signal,ETV5,"1.21 fold enrichment (6-mer frequency, TF over GST control)"
same,binding signal,HSF1,"1.34 fold enrichment (6-mer frequency, TF over GST control)"
same,binding signal,SPIC,"1.26 fold enrichment (6-mer frequency, TF over GST control)"
same,binding signal,ELF4,"1.21 fold enrichment (6-mer frequency, TF over GST control)"
same,binding signal,ELK4,"1.07 fold enrichment (6-mer frequency, TF over GST control)"
same,binding signal,ETV2,"1.19 fold enrichment (6-mer frequency, TF over GST control)"
same,binding signal,ELF3,"1.28 fold enrichment (6-mer frequency, TF over GST control)"
same,binding signal,CRX,"1.36 fold enrichment (6-mer frequency, TF over GST control)"
same,binding signal,ETV1,"1.11 fold enrichment (6-mer frequency, TF over GST control)"
same,binding signal,ERF,"1.27 fold enrichment (6-mer frequency, TF over GST control)"
same,binding signal,ETV3L,"1.24 fold enrichment (6-mer frequency, TF over GST control)"
same,binding signal,ETS2,"1.16 fold enrichment (6-mer frequency, TF over GST control)"
same,binding signal,SPDEF,"1.15 fold enrichment (6-mer frequency, TF over GST control)"
same,binding signal,ETV7,"1.19 fold enrichment (6-mer frequency, TF over GST control)"
same,binding signal,ELF5,"1.14 fold enrichment (6-mer frequency, TF over GST control)"
same,binding signal,ETV3,"1.1 fold enrichment (6-mer frequency, TF over GST control)"
same,binding signal,ETV6,"1.09 fold enrichment (6-mer frequency, TF over GST control)"
